# Reference: PubChem BioAssay AID1259415 (National Center for Advancing Translational Sciences (NCATS), 2018)
# About 18,000 (4.4%) of roughly 410,000 compounds were called active. Inconclusive results (about 7%) are left out. This excerpt belongs to a sample that is enriched for actives. A number with no mark means an inactive call. Rule as the data show it: active = activity change below about -60%; inconclusive = no clear call, values can overlap the other calls; inactive = above about -39%.
# Test: qHTS Assay for inhibitors of the human cytomegalovirus (HCMV)
# Settings: HFF cells, HCMV-luciferase reporter, 72 h; at 57.5 µM; stronger effect = lower value
# Description: NCGC Assay Overview: Infection with human cytomegalovirus (HCMV) continues to pose significant threats for pregnant women and immunocompromised hosts. HCMV causes serious morbidity and mortality in transplant recipients, and congenital HCMV is the leading infectious cause of mental retardation and deafness in children. In the 1990s, the annual costs associated with the disease burden of congenital CMV were estimated at around $2 billion. A HCMV vaccine is not available yet and HCMV therapies result in intolerable side effects and emergence of drug resistant viruses. […] Towards this goal we have developed and characterized a luciferase HCMV reporter that was initially used in 96 well plates and then optimized to 1536-well plates for utilization in screening of the MLSMR collection, the NGCG diversity collection and the NCGC Pharmaceutical Collection of approved and investigational drugs.
# NCGC Assay Protocol Summary:
# This is a cell-based assay for HCMV inhibition in HFFs cells. The screening used 2 compound doses and the HCMV-luciferase at MOI of 1 PFU/cell. Cells were treated and infected with HCMV. At 72 h post infection cell lysates were collected and luciferase activity was determined using the Glomax-Multi + Detection System (Promega, Madison, WI). Data were normalized to the controls for basal activity (buffer only) and known HCMV inhibitors Salinmoycin.
# 1536-well assay protocol for the assay:
# (1) Add 3 ul CMV/HFF cell culture. 1000 cells/well in DMEM nirmal media.
# (2) Incubate 16 hr at 37C.
# (3) Add 23 nl control compound, 10uM of Salinomycin.
# (4) Add 23 nl compounds in DMSO solution.
# (5) Add 3 ul CMV suspension. Final 1 puf/ul, Virus stock 2000pfu/ul
# (6) Incubate 72 hrs at 37C.
# (7) Add 4 ul OneGlo Luc Reagent.
# (8) Incubate 5 min at room temperature.
# % is scaled to controls: 0 for no effect and ±100 for the full control effect.
row,Structure (SMILES),"activity change, negative = inhibition"
1,Cc1onc(-c2ccccc2Cl)c1C(=O)N(Cc1ccc(N(C)C)cc1)C(C)C,-25.9%
2,Cc1ccc(-n2nc(CO)c(C(=O)NCCc3ccccc3)n2)cc1,18.9%
3,C=CCOC(=O)C1=C[C@@H](c2ccc3c(c2)OCO3)C[C@@H](OCCCCO)O1,20.6%
4,O=C(c1ccc(N2CCCC2=O)cc1)N1CCN(c2ccc(C(F)(F)F)cc2[N+](=O)[O-])CC1,-85.8% (active)
5,Cc1ccc(Cn2c(CNC(=O)Cc3cccc(C)c3)nc3cccnc32)cc1,-7.33%
6,Cc1nc2ccccn2c(=O)c1NC(=O)c1c(F)cccc1F,-14.4%
7,COC(=O)c1ccc(-c2nc3cc(NC(C)=O)ccc3o2)cc1,13.5%
8,COc1ccc(F)c(-c2nc(CN3CCC(c4ccccc4)CC3)c(C)o2)c1,-14%
9,COC(=O)c1ccc(C(=O)NC2CC(C)(C)Cc3c2cnn3-c2ccc(F)cc2)nc1 (stereo not drawn),29.8%
10,C=C(C)C(=O)O[C@H]1C/C(C)=C\C(=O)/C=C(\C)[C@H](O)[C@@H]2OC(=O)C(=C)[C@@H]21,-98.8% (active)
11,Cc1ccc(S(=O)(=O)N(C)C)cc1NC(=O)c1ccc(-n2cncn2)c([N+](=O)[O-])c1,-7.42%
12,CN1C(=O)/C(=C/C=C2\SCCN2C)OC1=S,143%
13,O=C(CSc1ncc(CO)n1Cc1ccc(F)cc1)NCc1ccco1,-7.64%
14,Cc1ccccc1CNC(=O)CSc1nnc(C)c2c(C)n(-c3ccccc3)nc12,-3%
15,CCc1ccccc1NC(=O)CSc1nnc(-c2ccccc2)c(-c2ccccc2)n1,-84.3% (active)
16,CCCCN(CCCNC(=O)c1cc(Nc2ccccc2OC)nc2ccccc12)c1ccccc1,-9.32%
17,CCCNC(=O)C[C@@H]1CC[C@@H]2[C@H](COC[C@H](O)CN2C(=O)c2cc(Cl)cc(Cl)c2)O1,-17.8%
18,CCCc1nc2scc(-c3ccc(C)cc3)c2c(=O)n1N,-13.5%
19,CC(C)c1ccc(Nc2ncccc2C#N)cc1,52.9%
20,CC1CC(C)CN(C(=O)CSc2ccsc2[N+](=O)[O-])C1 (stereo not drawn),-70.8% (active)
21,O=[N+]([O-])c1ccc(C(S(=O)(=O)Cc2ccccc2)S(=O)(=O)Cc2ccccc2)cc1,-20.9%
22,Cc1ccc(-c2nn3c(=O)cc(CN4CCN(S(=O)(=O)c5ccc(Cl)cc5)CC4)nc3s2)cc1,-1.44%
23,CCOC(=O)C1CN(S(=O)(=O)c2ccc(F)cc2)C1,41%
24,CC(=O)Nc1ccc(Nc2c3ccccc3nc3ccccc23)cc1,-99.6% (active)
25,Cc1ccc(CNC(=O)CSc2c(C)cnc3c2c(=O)n(C)c(=O)n3C)cc1,-25%
26,CCc1cnc2c(c1SCC(=O)c1ccccc1)c(=O)n(C)c(=O)n2C,-3.48%
27,O=C(N/N=C/c1ccccc1O)/C(=C/c1ccccc1)CCO,-88.1% (active)

row,Structure (SMILES),"activity change, negative = inhibition"
1,COc1cccc(NC(=O)c2ccc3nc(CCc4ccccc4)oc3c2)c1,41.2%
2,O=C(NCC(c1ccc2c(c1)OCO2)N1CCN(c2ccccc2)CC1)C(=O)Nc1ccccc1F (stereo not drawn),9.73%
3,Cc1ccc(S(=O)(=O)c2c(Nc3cccc(Cl)c3)sc(C(=O)c3ccc4c(c3)OCO4)c2N)cc1,9.79%
4,COc1cc(/C=N/O)cc(Br)c1OS(=O)(=O)c1ccc(C)cc1,-76.2% (active)
5,COc1ccc(S(=O)(=O)NNC(=O)Nc2ccc(C)cc2)c(OC)c1,-7.23%
6,COCC(C)n1c(SCC(=O)NC2CCCCC2C)nc2ccccc2c1=O (stereo not drawn),-19.2%
7,CCOC(=O)c1ccc(-c2ccc(/C=C(\C#N)C(=O)Nc3ccc(OCC)cc3)o2)cc1,4.93%
8,CCOc1ccc2c(c1)C(c1ccc(C)cc1)=NNC(c1ccc(C)cc1)=N2,9.03%
9,Cc1ccccc1NCC(=O)N/N=C\c1ccc([N+](=O)[O-])s1,-78.2% (active)
10,Cc1cc(C)cc(NS(=O)(=O)c2cc3c(cc2C)NC(=O)CO3)c1,-26.3%
11,Cc1ccc2oc3c(c(=O)c2c1)C(c1ccc(O)cc1)N(Cc1ccc2c(c1)OCO2)C3=O (stereo not drawn),-1.21%
12,CCc1ccc(CNC(=O)c2ccc(CS(=O)c3ccc(Br)cc3)o2)cc1 (stereo not drawn),10.6%
13,CCCN1CCc2nc(N3CCN(C)CC3)ncc2C1,0.276%
14,CCOc1ccc(CN2CCN(CCCc3ccccc3)C(CCO)C2)cc1 (stereo not drawn),37.5%
15,C=CCSc1nnc2c(n1)-c1cccc3cccc-2c13,41.1%
16,Cc1ccc(NC(=O)CN(C)C(=O)Cn2nnc(-c3ccccc3)n2)cc1,-24.5%
17,CCCN(C(=O)Cn1cc(S(=O)(=O)N2CCN(c3ccccc3F)CC2)c2ccccc2c1=O)c1cccc(C)c1,-13.9%
18,CCOC(=O)CNC(=O)CSc1ccc2nnc(-c3cccnc3)n2n1,49.6%
19,O=C(CSc1nccn1Cc1ccc(Cl)cc1)NCc1ccccc1,-18.2%
20,COc1cc(CNCCSc2nnnn2C)ccc1OCc1c(F)cccc1Cl,-60.3% (active)
21,CCCCSc1ncnc2c1sc1nc(N3CCOCC3)c3c(c12)CCCC3,1.23%
22,O=C(Nc1cc(Cl)ccc1N1CCOCC1)c1ccc(N2CCCC2=O)cc1,-3.06%
23,Cc1ccc(-n2nc3c(=O)n(C(C)C(=O)NCc4ccc5c(c4)OCO5)nc(C)c3c2C)cc1 (stereo not drawn),-83.4% (active)
24,COc1ccccc1C(=O)OCc1cc(=O)n2nc(-c3cccs3)sc2n1,7.8%
25,Cc1ccc(-c2cc(-c3coc4ccccc4c3=O)c3c(n2)-c2cc(Cl)ccc2OC3)cc1,21.6%
26,O=C(OCCOc1ccccc1F)c1cc(S(=O)(=O)N2CCOCC2)ccc1F,-18%
